A selection: hits, their analogues and other compounds. The true share with any hit is near 1.2%.
Bcl-xL primary = inhibitors of human Bcl-xL, primary screen, biochemical, fluorescence polarization, HTS; Bcl-2-like protein 1 (Homo sapiens), Q07817; 320,000 compounds, 0.7% hits; inhibition, % at 10.9 µM; GST-Bcl-xL / FITC-Bim BH3 peptide fluorescence polarization;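 active means inhibition above the mean of all tested compounds plus 3 SD, cutoff set per campaign, cut at about 30% in these data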;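 further: 0% = DMSO wells and 100% = unlabeled Bim-BH3 peptide competitor; inhibitors lower millipolarization by displacing the labeled peptide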
E coli Lon inh = inhibitors of E. coli Lon protease, primary screen, biochemical, fluorescence polarization; AID 602123, 2011; P0A9M0; purified E. coli Lon protease; 360,000 compounds, 0.42% hits; inhibition, % at 7.94 µM; in the data active means inhibition above about 13%, passing the limit was not always enough;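 further: 0% = enzyme with probe and DMSO and 100% = no enzyme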
Target sequence (P0A9M0 whole entry, looked up): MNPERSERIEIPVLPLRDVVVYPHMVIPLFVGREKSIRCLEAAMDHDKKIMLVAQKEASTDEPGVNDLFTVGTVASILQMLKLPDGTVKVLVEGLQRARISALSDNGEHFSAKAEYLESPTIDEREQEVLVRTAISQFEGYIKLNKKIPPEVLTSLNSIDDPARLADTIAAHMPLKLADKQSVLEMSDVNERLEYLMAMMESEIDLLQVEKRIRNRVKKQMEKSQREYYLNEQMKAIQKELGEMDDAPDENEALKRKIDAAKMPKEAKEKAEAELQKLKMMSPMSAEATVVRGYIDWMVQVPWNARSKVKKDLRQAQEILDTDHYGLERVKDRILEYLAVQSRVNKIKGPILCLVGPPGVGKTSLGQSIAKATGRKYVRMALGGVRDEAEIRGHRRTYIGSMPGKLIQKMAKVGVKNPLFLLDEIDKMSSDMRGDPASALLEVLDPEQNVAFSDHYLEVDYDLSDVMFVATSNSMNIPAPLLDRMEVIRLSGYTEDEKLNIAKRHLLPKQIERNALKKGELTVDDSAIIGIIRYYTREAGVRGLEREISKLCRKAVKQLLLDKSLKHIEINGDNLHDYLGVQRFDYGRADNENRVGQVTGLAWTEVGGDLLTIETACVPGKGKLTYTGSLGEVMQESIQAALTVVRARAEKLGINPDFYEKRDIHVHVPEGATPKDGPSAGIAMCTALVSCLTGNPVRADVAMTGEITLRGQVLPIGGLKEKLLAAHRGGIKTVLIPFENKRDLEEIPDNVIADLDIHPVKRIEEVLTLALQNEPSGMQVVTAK
cardiac RTF act = cardiac RTF calcium sensitivity activators, primary screen, biochemical, IANBD-TnC fluorescence, EC20 calcium | IANBD-labeled TnC RTF fluorescence at EC20 calcium; 0% EC20 calcium, 100% full calcium | activation, % at 7.2 µM | 340,000 compounds, 0.24% hits | AID 493008, 2010;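 active means activation above the mean over all tested compounds plus 3 SD, cut at about 30% in these data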;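 further: rise in fluorescence read as greater calcium sensitivity of cardiac thin filaments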
GLD-1 TGE inh = GLD-1/TGE RNA complex disruptors, primary screen, biochemical, fluorescence polarization; Female germline-specific tumor suppressor gld-1 (Caenorhabditis elegans), Q17339; 320,000 compounds, 0.44% hits; inhibition, % at 5.96 µM; purified GLD-1 + fluorescein TGE RNA;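 active means percent inhibition above a per-plate cutoff, the plate mean of test compounds plus 3 SD, cut at about 30% in these data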;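 further: 0% = DMSO wells with GLD-1 and probe and 100% = wells lacking GLD-1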
Cardiac RTF inh = cardiac RTF calcium sensitivity inhibitors, primary screen, biochemical, IANBD-TnC fluorescence, EC70 calcium; IANBD-labeled cardiac RTF, Ca2+ fluorescence; Troponin I, cardiac muscle (Homo sapiens) + Troponin T, cardiac muscle (Homo sapiens) + …; 340,000 compounds, 0.12% hits; inhibition, % at 7.15 µM;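 active means inhibition above the mean inhibition of all tested compounds plus 3 SD, cut at about 17% in these data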;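 further: assay run at fixed EC70 calcium of 1.6 mM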
eLon confirm = E. coli Lon protease inhibitor retest, confirmation, biochemical, fluorescence polarization; AID 602230, 2012; inhibition, % at 7.94 µM; 1,400 compounds, 31% hits; purified E. coli Lon; shares compounds with E coli Lon inh; in the data active means inhibition above about 16%;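 further: 0% = enzyme with probe and DMSO and 100% = no enzyme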
* = called active by the depositor; i = inactive; nt = not tested or not shown; + = active, no number.

SMILES	Bcl-xL primary	E coli Lon inh	cardiac RTF act	GLD-1 TGE inh	Cardiac RTF inh	eLon confirm
c1cc2c3c(cccc3c1)C(N1CCCCCC1)=N2	6.2	5.1	-1.9	20.2	-3.3	nt
CC[n+]1c(/C=C/N(C)c2ccccc2)oc2ccc(Cl)cc21	7.2	4.6	3.6	-14.3	-8.5	nt
Cc1c(C(=O)O)c(O)cc2c1C(=O)c1c(O)c([C@@H]3O[C@H](CO)[C@@H](O)[C@H](O)[C@H]3O)c(O)c(O)c1C2=O	nt	44.9*	0.4	10.8	-6.4	21.8*
CC(=O)C1=C(O)C(=O)N(c2ccc(Br)cn2)C1c1ccc(Br)cc1 (stereo not given)	4.5	-7.0	5.9	-7.5	-8.9	nt
COC(=O)CCC(=O)Nc1ccc(Cl)c(Cl)c1	1.7	-3.3	6.0	-6.9	-1.6	nt
Cc1cc(C)n2cc(-c3ccc(Cl)cc3)c(C(=O)O)c2n1	3.2	-1.1	-2.5	4.6	-4.4	nt
COC(=O)Cc1c(C)c2ccc(OC(=O)c3ccccc3)cc2oc1=O	-2.6	33.4*	-3.9	2.0	-6.7	27.8*
CCCCOc1[nH]c2nc(-c3ccco3)n(Cc3ccco3)c(=N)c2c1C#N	139.6*	51.4*	21.6	107.5*	-36.1	10.4
Cc1ccc(-c2cc(C(=O)Nc3c(C)n(C)n(-c4ccccc4)c3=O)[nH]n2)c(O)c1	2.9	15.3*	2.3	6.0	-8.4	0.3
COc1ccc(NC(=O)C2(C)Cc3c(-c4cccc(NC(C)=O)c4)ccnc3O2)cn1 (stereo not given)	nt	27.8*	nt	nt	nt	1.9
CCCCSc1nnc(NC(=O)CCc2ccccc2)s1	2.3	-1.6	-2.0	-2.3	-1.9	nt
COc1ccc(C2CC(=O)C(C=NCCCO)=C(O)C2)cc1 (stereo not given)	63.8*	44.2*	7.7	22.0	-11.4	42.4*
COc1ccc(/C=N/Nc2nc3ccccc3s2)cc1O	nt	9.6	-3.8	nt	7.7	nt
Cn1nc([N+](=O)[O-])c(C(C#N)c2ccccn2)c(Cl)c1=O (stereo not given)	47.7*	16.7*	15.6	25.4	-8.4	12.1
CCOc1ccc(NC(=O)CCC(=O)Nc2nnc(CC)s2)cc1	2.7	4.2	-1.9	4.0	7.3	nt
COC(=O)c1coc(-c2ccc(C)cc2)c1C(=O)OC	4.3	-7.9	0.0	-0.9	0.8	nt
CC(=O)Nc1cccc(NC(=O)c2ccccc2OCc2c(C)noc2C)c1	3.4	-11.7	6.4	1.4	-3.0	nt
CCNc1cccc2c1C(=O)N(C)C2=O	176.6*	150.8*	45.6*	180.1*	-67.4	164.6*
O=C(CCC(=O)N(CC(=O)NC1CCCCC1)c1ccccc1F)Nc1nccs1	6.5	-5.9	0.7	1.1	13.4	nt
CCOc1ccc2noc3c2c1C(=O)c1ccccc1-3	152.2*	+	+	170.9*	i	+
Clc1ccc(N2O[C@H]3C=C[C@@H]2C3)nc1	nt	61.0*	nt	nt	nt	128.8*
CSc1ncccc1C(=O)NCC1CCCCC1	7.8	-1.4	-0.2	1.7	-4.3	nt
NC(=O)c1ccc2c(=O)c(O)c(-c3cc(Cl)c(N)c(Cl)c3)[nH]c2c1	2.6	52.2*	1.6	0.0	-5.7	19.5*
Cc1sc2ncn(CC(=O)NCC(=O)N3CCN(c4ccccc4F)CC3)c(=O)c2c1C	6.3	19.4*	-7.3	5.7	4.0	-29.1
N#Cc1c(N)sc(=S)c2c1CCCC2	141.5*	15.9*	7.2	101.8*	-8.2	12.8
SMILES	Bcl-xL primary	E coli Lon inh	cardiac RTF act	GLD-1 TGE inh	Cardiac RTF inh	eLon confirm
CNC(=O)Nc1nnc(C(C)(C)C)s1	0.1	-2.2	-6.0	-1.6	-5.0	nt
CCC(Sc1nc(=O)cc(N)n1CCc1ccccc1)C(=O)Nc1ccccc1C#N (stereo not given)	2.3	-12.2	-5.3	1.4	0.0	nt
CC(=O)OC(C)C(=O)NS(=O)(=O)c1ccc(C)cc1 (stereo not given)	10.9	6.8	-0.3	-1.6	-10.2	nt
COc1cccc(C(=O)NCc2ccc3c(c2)cc(C)n3C)c1	12.1	31.0*	7.6	24.3	-4.3	15.6
COc1ccc2[nH]cc(CCNC(=O)CC[C@H]3O[C@@H](n4cc(C)c(=O)[nH]c4=O)C[C@@H]3O)c2c1	nt	13.2*	5.0	nt	-1.8	0.5
CC1=C(C(=O)c2ccccc2)C(c2cccc([N+](=O)[O-])c2)NC(=S)N1 (stereo not given)	0.0	26.4*	-5.8	-2.0	4.2	1.0
Cc1ccc(NC(=O)CSc2nnc(-c3ccncc3)n2C)cc1C	3.0	32.8*	-0.8	2.9	-4.4	-5.6
CC(C)S(=O)(=O)c1csc(NC(=O)Nc2cccc([N+](=O)[O-])c2)c1Cl	-5.0	22.1*	-1.4	0.6	1.5	-6.2
c1ccc2c(c1)CCN(C1=Nc3cccc4cccc1c34)C2	nt	35.4*	-0.1	nt	-5.0	105.9*
COc1cc2c(cc1O)CC[n+]1cc3c(OC)c(OC)ccc3cc1-2	2.4	1.3	5.9	-6.4	-13.2	nt
Cc1cc(C)c(NC(=O)Cc2ccc(-n3cccc3)cc2)c(C)c1	-1.4	-11.1	1.3	-6.0	-6.4	nt
COc1cc(NC(=O)c2ccccn2)cc(OC)c1OC	2.0	4.0	13.4	2.8	-9.0	nt
COc1ccc(CNCC(O)(c2ccc(Cl)cc2)c2ccc(Cl)cc2)cc1	-2.6	47.9*	3.0	1.8	1.5	-1.2
CCCCNC(=O)C1(C)CCCCN1C(=O)c1sccc1C (stereo not given)	nt	21.6*	nt	nt	nt	-1.4
O=C(NN1C(=O)/C(=C/c2ccc(O)cc2)SC1=S)c1cccc(O)c1	-46.6	-374.6	18.0	-108.1	-19.8	nt
CCO[C@H]1OC(C(=O)N2CCN(Cc3ccccc3)CC2)=C[C@@H](C)[C@@H]1CCCO	5.7	28.5*	1.1	3.1	0.2	5.4
COC(=O)CCCCCCCCCCN1CCCCC1	2.2	-1.8	4.2	-3.4	-0.4	nt
O=c1[nH]c(-c2ccncc2)nc2ccccc12	10.6	-0.8	-1.6	5.4	-1.6	nt
O=C(OCc1ccccc1)/C(=C/c1ccc(Cl)cc1)NC(=O)c1ccccc1Cl	-0.4	-0.8	-4.1	-6.1	-0.3	nt
COc1ccc(N2CCN(c3cc(C(=O)Nc4cc(OC)c(OC)c(OC)c4)ncn3)CC2)cc1OC	nt	11.8*	nt	nt	nt	1.1
Cn1ccc2c(N3CCCC3)cc3c(c21)C1CCC3O1 (stereo not given)	nt	30.2*	nt	nt	nt	2.1
O=C(Nc1ccccc1)OC[C@@H]1C=CS(=O)(=O)N1Cc1ccc(Br)cc1	nt	-9.4	nt	nt	nt	nt
